{"source": "ChEMBL document CHEMBL4513216", "about": "“Probing the Open Global Health Chemical Diversity Library for Multistage-Active Starting Points for Next-Generation Antimalarials” (ACS Infect Dis, 2020)", "note": "Hit rate of the full screen: of about 68,000 compounds, about 2,700 (4%) showed an effect of 50% or more. The entries come from a sample that favours strong results as a whole."}
{"system": "Plasmodium berghei", "experiment": "Screen against P. berghei liver stage (PbLuc), transformed with Luciferase, at 2uM", "assay_type": "functional, HepG2", "conditions": "tested at 2 uM", "units": {"INHIBITION": "%"}}
{"smiles": "Cn1ccc(C(=O)N2CCC(Cc3cccc4cccnc34)C2)n1", "note": "(centres undefined)", "INHIBITION": 9.79}
{"smiles": "Cc1cccc(-c2ccc(C(=O)NCC3CCCOC3)c(=O)[nH]2)c1", "note": "(centres undefined)", "INHIBITION": -9.49}
{"smiles": "Cn1nccc1-c1nc2c(cc1C(=O)O)CCN(C(=O)C1CC1)CC2", "INHIBITION": -28.2}
{"smiles": "CCO[C@@H]1CCN(C(=O)N(C)C)[C@@H]1Cc1cnn(C)c1", "INHIBITION": 63.84}
{"smiles": "Cc1n[nH]c(C)c1CCC(=O)NCC1CCOc2ccccc2C1", "note": "(centres undefined)", "INHIBITION": 49.02}
{"smiles": "OC(CN1CCN(CC2CCCCC2)CC1)c1ccccc1", "note": "(centres undefined)", "INHIBITION": 12.55}
{"smiles": "COCCN(CCOC)c1ncccc1I", "INHIBITION": 38.1}
{"smiles": "Cc1nc(NC(=O)c2nn(-c3ccc(F)cc3C)cc2O)n[nH]1", "INHIBITION": 2.82}
{"smiles": "O=C(c1ccnc(-n2ccnc2)c1)N1CCCC(n2cccn2)C1", "note": "(centres undefined)", "INHIBITION": -58.05}
{"smiles": "COc1ccc(CN2CCC(O)(CN3CCCCC3)C2)c(C)c1", "note": "(centres undefined)", "INHIBITION": -1.21}
{"smiles": "CCc1c(C)noc1-c1cnc(NC2CC2)nc1-c1cnc(C)cn1", "INHIBITION": 26.93}
{"smiles": "O=C(Cc1ccccn1)N1CCc2c(O)nc(-c3cnccn3)nc2C1", "INHIBITION": 56.57}
{"smiles": "Cc1ncc(C(=O)N2CCCN(Cc3ccccc3F)CC2)c(O)n1", "INHIBITION": 52.74}
{"smiles": "Cc1ccc(Cl)cc1N1CCC(CNC(=O)Cn2cccn2)C1", "note": "(centres undefined)", "INHIBITION": -48.41}
{"smiles": "CCCS(=O)(=O)N1CCC2(CCC(=O)N(CCc3cccnc3)C2)CC1", "INHIBITION": 31.96}
{"smiles": "COc1cccc(-c2n[nH]cc2C(=O)NC(C)c2nc(C(C)C)no2)c1", "note": "(centres undefined)", "INHIBITION": 33.9}
{"smiles": "Cn1ncc2c(NCCOCc3ccccc3)nc(C3CCCC3)nc21", "INHIBITION": -19.29}
{"smiles": "O=C(c1cc(-c2ccco2)nc2c(Cl)cccc12)N1C[C@H]2CNC[C@H]2C1", "INHIBITION": 35.46}
{"smiles": "CN(C(=O)Cn1nc(-c2ccc(F)cc2)ccc1=O)C1CCS(=O)(=O)C1", "note": "(centres undefined)", "INHIBITION": 11.87}
{"smiles": "CNc1ncc(C(=O)N2CCOC(C(=O)NC3CCCC3)C2)cn1", "note": "(centres undefined)", "INHIBITION": 8.75}
{"smiles": "CN(C)S(=O)(=O)N1CCC(Oc2ccccn2)CC1", "INHIBITION": -19.47}
{"smiles": "Cc1cc(C(=O)NCCCn2nccc2C2CC2)c(=O)[nH]c1C", "INHIBITION": 49.45}
{"smiles": "CCc1ccc(S(=O)(=O)N2CCCn3ncnc32)s1", "INHIBITION": 13.38}
{"smiles": "O=C(Nc1ccc(Cl)cc1)c1nn(C2CCS(=O)(=O)C2)c2c1CCCC2", "note": "(centres undefined)", "INHIBITION": 14.16}
{"smiles": "O=c1c(=CS(=O)(=O)Nc2ccc(Br)cc2)[nH]c(=O)n2cccc12", "INHIBITION": -42.73}
{"smiles": "Cc1ccc(C(=O)N2CCC(Oc3c(C)cccc3C)CC2)c(=O)[nH]1", "INHIBITION": -11.33}
{"smiles": "CC(C)c1nnc2n1CCN(Cc1ncc(-c3ccccc3)o1)C2", "INHIBITION": -58.75}
{"smiles": "CC1(C)CN(C(=O)c2ccc3nncn3c2)CCS1", "INHIBITION": -17.04}
{"smiles": "CCn1cc(CN2CCN(CC(O)c3cc(C)ccc3C)CC2)c(C)n1", "note": "(centres undefined)", "INHIBITION": -2.2}
{"smiles": "CC(C)NC(=O)CCNC(=O)c1cc(F)ccc1NS(C)(=O)=O", "INHIBITION": -84.03}
{"smiles": "COc1ccc(CCN(C)C(=O)CN2C(=O)OC[C@@H]2C(C)C)cc1OC", "INHIBITION": -4.77}
{"smiles": "COCCN1CCN(CCCS(=O)(=O)N(C)C)CC1C", "note": "(centres undefined)", "INHIBITION": 25.35}
{"smiles": "Cc1ccc(-c2cn[nH]c2C2CCCN(c3ncccn3)C2)cc1", "note": "(centres undefined)", "INHIBITION": -16.71}
{"smiles": "CN1CCC2(CCN(C(=O)c3ccccc3)CC2)C1", "INHIBITION": 39.18}
{"smiles": "O=C(NCc1cc[nH]n1)N1CCCC(N2CCCC2)C1", "note": "(centres undefined)", "INHIBITION": 51.94}
{"smiles": "O=C1N(c2ccsc2)CCC12CCCN(CC1CC1)C2", "note": "(centres undefined)", "INHIBITION": 7.77}
{"smiles": "COc1ccc2c(OCC(=O)NCC(F)(F)F)ccnc2c1", "INHIBITION": -26.08}
{"smiles": "Cn1cc(NC(=O)c2cc3c(s2)CCCC3)cn1", "INHIBITION": -56.09}
{"smiles": "CC(C)c1nc(CN(C)C2CCN(CCn3cc(C#N)cn3)C2)no1", "note": "(centres undefined)", "INHIBITION": 60.09}
{"smiles": "O=C(C1COCCO1)N1CCN(Cc2ccc3c(c2)CCO3)CC1", "note": "(centres undefined)", "INHIBITION": 83.96}
{"smiles": "Cc1cc(C2CCCN2C(=O)c2ccc(OCC(N)=O)cc2)no1", "note": "(centres undefined)", "INHIBITION": 34.18}
{"smiles": "O=C(c1cc(CC2(NCC3CCCCC3)COC2)no1)N1CCCCC1", "INHIBITION": 54.01}
{"smiles": "CN(CC(=O)N1CCC(Oc2ccc(C(F)(F)F)cn2)CC1)S(C)(=O)=O", "INHIBITION": 17.26}
{"smiles": "Cc1c(Br)cc2c(c1C)OCC(N(C)C)C2=O", "note": "(centres undefined)", "INHIBITION": -5.64}
{"smiles": "CCN1CCc2c(cccc2NC(=O)N(C)C2CCSC2)C1", "note": "(centres undefined)", "INHIBITION": 51.9}
{"smiles": "O=C(NC1CC1)c1cc(C2CCCN(Cc3ccccn3)C2)no1", "note": "(centres undefined)", "INHIBITION": -15.37}
{"smiles": "CC(C)c1noc(CCC(=O)NC(C)c2nnc3n2CCC3)n1", "note": "(centres undefined)", "INHIBITION": 45.48}
{"smiles": "CC1CCc2nc(NS(=O)(=O)c3cnn(C)c3)sc2C1", "note": "(centres undefined)", "INHIBITION": 54.52}
{"smiles": "CC(C)c1nnc2n1CCN(Cc1nc(-c3ccoc3)no1)C2", "INHIBITION": 7.01}
{"smiles": "Cc1ccc(-c2noc([C@H](N)CC(C)C)n2)nn1", "INHIBITION": 24.55}
{"smiles": "CCCNC(=O)Cn1cc(-c2ccccc2)cn1", "INHIBITION": -14.11}
{"smiles": "CCn1c(=O)n(Cc2nc(C3CC3)no2)c2ccccc21", "INHIBITION": 30.82}
{"smiles": "CN(Cc1cccnc1)CC1CCCN1c1cccnn1", "note": "(centres undefined)", "INHIBITION": 33.31}
{"smiles": "C=c1ccoc1=C1NN=C(CNCCn2cc(C)cn2)O1", "INHIBITION": 32.63}
{"smiles": "CCN(CC)C(CNCc1ccc(C)o1)c1ccco1", "note": "(centres undefined)", "INHIBITION": 15.89}
{"smiles": "Cn1c(=O)c2c(n3ncnc13)NC(=O)CC2c1cccc(Br)c1", "note": "(centres undefined)", "INHIBITION": -13.28}
{"smiles": "CC(C)Oc1ccc(C(=O)N2CC[C@H](O)[C@@H](n3ccnc3)CC2)cc1", "INHIBITION": 52.69}
{"smiles": "CCOCC(=O)NCc1cc(C2CC2)n(C2CCCC2)n1", "INHIBITION": 6.9}
{"smiles": "Cc1ccnc(OC[C@]23COC[C@H]2CN(C(=O)Cc2ccsc2)C3)n1", "INHIBITION": 11.1}
{"smiles": "CC(=O)NCCCSC1CCN(c2ccccc2Cl)C1=O", "note": "(centres undefined)", "INHIBITION": 68.61}
{"smiles": "CN(Cc1ccc(F)cc1C#N)CC(F)(F)F", "INHIBITION": 4.12}
{"smiles": "Cc1nnc(NC(=O)CN2CCc3c(nc(C(C)C)n3C)C2)s1", "INHIBITION": 22.63}
{"smiles": "Cc1cc(C)nc(N2Cc3cnn(Cc4ccc(F)cc4)c3C2)n1", "INHIBITION": -51.41}
{"smiles": "Cc1cnn(C2CN(CC(O)COc3ccc(C#N)cc3)C2)c1", "note": "(centres undefined)", "INHIBITION": -2.84}
